Consider one compound from the supplement of paper PMC6411743.

Molecules are shown by their SMILES. ± gives the standard deviation of the averaged measurements. The full data set covers some 6,200 targets. This sample favours those with the largest changes.

What all share (test): NP40-soluble protein abundance relative to vehicle (solubility fold change) (ratio); higher = more soluble protein in presence of AMP-PNP
One assay has as its target T1, D6R9V8|Q9UKY7 (UniProt Q9UKY7).
T1 sequence (whole entry): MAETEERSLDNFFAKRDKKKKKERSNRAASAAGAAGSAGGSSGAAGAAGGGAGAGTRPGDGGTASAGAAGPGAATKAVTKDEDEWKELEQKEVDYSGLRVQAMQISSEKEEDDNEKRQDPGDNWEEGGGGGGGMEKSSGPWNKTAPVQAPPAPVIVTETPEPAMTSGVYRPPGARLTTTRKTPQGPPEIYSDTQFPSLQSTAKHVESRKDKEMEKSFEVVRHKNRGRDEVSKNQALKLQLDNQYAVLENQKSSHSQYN
The method in brief: (§1)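 Eight concentrations, 0.1 to 10 mM, were tested on Jurkat crude lysate for 10 min at room temperature and then 3 min at 37 °C, in three independent experiments. The lysate was solubilised with 0.8% NP40 and benzonase, ultracentrifuged, and the supernatant TMT-labelled for LC-MS/MS. Each value is the fold change against the detergent-processed vehicle in its own replicate, from vsn-normalised intensities.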

For a further assay, the target named is T2, E9PNW4|E9PR17|P13987 (UniProt P13987).
T2 sequence (whole entry): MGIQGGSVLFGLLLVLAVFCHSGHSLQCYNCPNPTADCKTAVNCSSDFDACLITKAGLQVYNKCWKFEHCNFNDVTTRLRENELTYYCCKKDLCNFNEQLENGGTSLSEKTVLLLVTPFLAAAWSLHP
Summed up:
as §1

Another assay addresses T3, UniProt O43861|O43861-2.
T3 sequence (whole entry): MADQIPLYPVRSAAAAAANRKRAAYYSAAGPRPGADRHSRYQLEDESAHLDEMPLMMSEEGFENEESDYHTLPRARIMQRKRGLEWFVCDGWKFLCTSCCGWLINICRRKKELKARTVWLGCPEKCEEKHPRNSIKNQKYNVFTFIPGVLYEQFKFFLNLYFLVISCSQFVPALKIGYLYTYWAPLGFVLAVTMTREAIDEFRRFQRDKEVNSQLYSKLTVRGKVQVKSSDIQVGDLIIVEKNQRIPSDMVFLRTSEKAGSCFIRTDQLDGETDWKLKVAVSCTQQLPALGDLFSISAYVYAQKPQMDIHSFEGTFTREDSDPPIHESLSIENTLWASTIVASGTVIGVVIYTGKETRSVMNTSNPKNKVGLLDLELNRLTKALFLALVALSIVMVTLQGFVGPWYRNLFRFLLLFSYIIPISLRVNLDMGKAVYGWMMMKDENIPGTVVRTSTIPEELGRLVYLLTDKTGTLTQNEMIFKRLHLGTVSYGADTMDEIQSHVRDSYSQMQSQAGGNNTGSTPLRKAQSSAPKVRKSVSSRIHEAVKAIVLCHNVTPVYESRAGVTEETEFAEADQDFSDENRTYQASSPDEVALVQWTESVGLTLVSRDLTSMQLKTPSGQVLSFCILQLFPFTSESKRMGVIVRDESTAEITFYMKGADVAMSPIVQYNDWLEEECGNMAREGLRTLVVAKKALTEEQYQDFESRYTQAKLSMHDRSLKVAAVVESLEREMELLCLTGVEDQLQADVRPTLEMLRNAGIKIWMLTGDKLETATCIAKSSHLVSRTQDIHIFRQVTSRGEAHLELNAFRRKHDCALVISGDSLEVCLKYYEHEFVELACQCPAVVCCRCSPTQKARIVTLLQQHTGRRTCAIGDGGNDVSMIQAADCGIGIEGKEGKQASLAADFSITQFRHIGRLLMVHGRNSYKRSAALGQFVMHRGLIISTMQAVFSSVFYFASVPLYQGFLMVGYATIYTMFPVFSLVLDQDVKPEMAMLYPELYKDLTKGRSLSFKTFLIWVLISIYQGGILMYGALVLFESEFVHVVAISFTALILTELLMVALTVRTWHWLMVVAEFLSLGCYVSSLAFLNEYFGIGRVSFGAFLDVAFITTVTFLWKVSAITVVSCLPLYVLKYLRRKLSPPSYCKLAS
Summed up: as §1

The next assay deals with T4, ZW10 (UniProt O43264).
T4 sequence (whole entry): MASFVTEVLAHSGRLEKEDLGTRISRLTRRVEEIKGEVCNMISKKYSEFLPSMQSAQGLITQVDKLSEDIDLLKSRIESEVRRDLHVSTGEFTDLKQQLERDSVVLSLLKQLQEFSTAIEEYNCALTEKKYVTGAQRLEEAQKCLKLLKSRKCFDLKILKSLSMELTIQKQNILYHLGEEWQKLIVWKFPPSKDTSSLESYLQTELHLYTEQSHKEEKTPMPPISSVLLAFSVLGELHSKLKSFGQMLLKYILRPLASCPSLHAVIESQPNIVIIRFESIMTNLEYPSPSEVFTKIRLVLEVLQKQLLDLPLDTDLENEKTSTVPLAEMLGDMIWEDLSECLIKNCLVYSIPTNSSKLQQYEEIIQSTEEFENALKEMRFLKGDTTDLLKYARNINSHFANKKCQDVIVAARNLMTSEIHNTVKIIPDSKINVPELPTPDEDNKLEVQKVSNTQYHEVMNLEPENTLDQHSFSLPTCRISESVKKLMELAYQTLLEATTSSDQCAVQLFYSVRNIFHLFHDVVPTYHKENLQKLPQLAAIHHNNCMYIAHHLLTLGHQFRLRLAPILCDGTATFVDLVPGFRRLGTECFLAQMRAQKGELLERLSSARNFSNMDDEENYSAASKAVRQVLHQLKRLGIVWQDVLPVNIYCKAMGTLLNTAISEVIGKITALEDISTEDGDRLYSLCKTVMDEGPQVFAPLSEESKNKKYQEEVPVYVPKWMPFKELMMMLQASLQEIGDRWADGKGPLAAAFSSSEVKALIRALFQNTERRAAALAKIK
The method in brief:
as §1

On to `Nc1ncnc2c1ncn2[C@@H]1O[C@H](COP(=O)(O)OP(=O)(O)NP(=O)(O)O)[C@@H](O)[C@H]1O` [adenylyl imidodiphosphate], for which the NP40-soluble protein abundance came out at 1.03 ± 0.021 with D6R9V8|Q9UKY7 (concentration: 1mM); 1.09 ± 0.089 in the assay with D6R9V8|Q9UKY7 (concentration: 2mM); 1.03 ± 0.034 with D6R9V8|Q9UKY7 (concentration: 4mM); 1.04 ± 0.034 with D6R9V8|Q9UKY7 (concentration: 6mM); 0.993 ± 0.028 with D6R9V8|Q9UKY7 (concentration: 8mM); 1.05 ± 0.07 in the assay with D6R9V8|Q9UKY7 (concentration: 10mM). The NP40-soluble protein abundance with E9PNW4|E9PR17|P13987 (concentration: 1mM) stood at 1.05 ± 0.053; with E9PNW4|E9PR17|P13987 (concentration: 2mM), 1.11 ± 0.13; in the assay with E9PNW4|E9PR17|P13987 (concentration: 4mM), 1.03 ± 0.049; with E9PNW4|E9PR17|P13987 (concentration: 6mM), 1.07 ± 0.051; with E9PNW4|E9PR17|P13987 (concentration: 8mM), 1.1 ± 0.015; with E9PNW4|E9PR17|P13987 (concentration: 10mM), 1.06 ± 0.03. Besides, the NP40-soluble protein abundance was found to be 1.01 ± 0.022 in the assay with UniProt O43861|O43861-2 (concentration: 1mM); 1 ± 0.012 in the assay with UniProt O43861|O43861-2 (concentration: 2mM); 1.01 ± 0.025 in the assay with UniProt O43861|O43861-2 (concentration: 4mM); 0.986 ± 0.013 with UniProt O43861|O43861-2 (concentration: 6mM); 1 ± 0.041 in the assay with UniProt O43861|O43861-2 (concentration: 8mM); 1.024 ± 0.0049 with UniProt O43861|O43861-2 (concentration: 10mM). Also, the NP40-soluble protein abundance was found to be 0.994 ± 0.031 with ZW10 (concentration: 1mM); 0.974 ± 0.043 in the assay with ZW10 (concentration: 2mM); 0.977 ± 0.047 with ZW10 (concentration: 4mM); 0.936 ± 0.064 in the assay with ZW10 (concentration: 6mM); 0.919 ± 0.081 with ZW10 (concentration: 8mM); 0.941 ± 0.07 with ZW10 (concentration: 10mM).
